Inhibition data for 61 compounds are collected here from PubChem BioAssay AID521 (Sanford-Burnham Center for Chemical Genomics, 2006).

“And” between values parts separate entries of the source, which are not always exact repeats. Equal values may be shown once. The campaign covered roughly 110,000 compounds. About 730 (0.66%) were called active. Rule as the data show it: active = inhibition above about 50%; inconclusive = no clear call, values can overlap the other calls; inactive = below that. The entries come from a sample that favours actives as a whole. The source holds several records for some structures; these can differ, active in one and inactive in another.

In the test the target is Tyrosine-protein phosphatase non-receptor type 7 (Homo sapiens) (UniProt P35236). Kind of test: inhibitors of human HePTP phosphatase, primary screen, biochemical, absorbance, leukemia target (AID 521).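 Also: plate controls were vehicle for no effect and reference inhibitor for full effect.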 The following applies: recombinant HePTP phosphatase activity, OD absorbance; at 20 µM; stronger effect = higher value.
Chain of Tyrosine-protein phosphatase non-receptor type 7 (Homo sapiens) (P35236 whole entry, looked up): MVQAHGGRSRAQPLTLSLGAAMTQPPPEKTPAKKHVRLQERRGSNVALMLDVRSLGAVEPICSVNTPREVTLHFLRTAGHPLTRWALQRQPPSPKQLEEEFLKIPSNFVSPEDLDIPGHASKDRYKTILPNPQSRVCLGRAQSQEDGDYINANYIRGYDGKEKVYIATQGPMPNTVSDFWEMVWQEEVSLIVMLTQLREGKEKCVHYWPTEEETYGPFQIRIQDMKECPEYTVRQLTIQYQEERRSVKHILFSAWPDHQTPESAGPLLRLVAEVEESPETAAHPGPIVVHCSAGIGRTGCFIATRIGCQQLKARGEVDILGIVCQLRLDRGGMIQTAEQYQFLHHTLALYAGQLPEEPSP
For orientation: inhibition means the drop in the measured response relative to a control, in per cent. For the compound `COc1ccc(NC(=O)c2cccc(F)c2)cc1OC`, the inhibition is 9.7% (inactive). As for `COc1ccc(CCNC(=O)COc2cc(C)c(Cl)c(C)c2)cc1OC`, the inhibition is 103% (active). For `Cc1ccccc1NC(=O)c1cnn(-c2ccccc2)c1NC(=O)c1ccco1` the value was 7.2% (inactive); for `CCOC(=O)c1cnn(-c2ccccc2)c1NC(=O)c1ccc([N+](=O)[O-])cc1`, 1.7% (inactive). Take `CSc1nc(=O)n(C)c(C)c1C(C)=O`: the inhibition is -0.4% (inactive). For `O=C(Nc1nccs1)C(c1ccccc1)c1ccccc1` the value was -5.8% (inactive); for `O=C(Nc1cccc(I)c1)c1ccc2c(c1)C(=O)N(CC1CCCO1)C2=O` (stereo unspecified), 6.2% (inactive). As for `O=C1NC(c2ccc(Br)cc2)=N/C1=C/c1ccccc1`, the figure is -7.8% (inactive). `CC1CCOP(=O)(C(Nc2ccc([N+](=O)[O-])cc2)c2ccc(Br)cc2)O1` (stereo unspecified): the inhibition was -6% (inactive).

With `O=C(Nc1cccc([N+](=O)[O-])c1)c1ccc2c(c1)C(=O)N(N1C(=O)c3ccccc3C1=O)C2=O`, the inhibition is -5.9% (inactive). `O=C(c1ccc2c(c1)OCO2)N1CCNc2ccccc2C1`: the inhibition is 7.3% (inactive).

In the case of `COC(=O)c1cc(S(=O)(=O)N2CCOCC2)ccc1Cl`, the inhibition is -0.5% (inactive). As to `Cc1cccc(N(CC(O)CN(C)C)S(=O)(=O)c2ccccc2)c1` (stereo unspecified), the inhibition is -7.9% (inactive). As for `O=C(O)c1cccc(N2C(=O)c3ccc4c5c(ccc(c35)C2=O)CC4)c1`, the figure is 103% (active); as for `CCN(CC)c1ccc(C=C2C(=O)N(C)C(=O)N(C)C2=O)c(O)c1`, -4.9% (inactive). Turning to `O=[N+]([O-])c1ccc(C2Nc3ccc(OC(F)(F)F)cc3C3C=CCC32)cc1` (stereo unspecified), the inhibition is -9.1% (inactive).

For the compound `CN(N)c1nc(N2CCCC2)nc(N2CCCC2)n1`, the inhibition was -2.9% (inactive). As for `CCN(C(=S)NC(=O)c1cccnc1)c1ccccc1`, the figure is 3.3% (inactive); as for `COc1cc2c(cc1NC(=O)c1c(-c3c(F)cccc3Cl)noc1C)oc1ccccc12`, -5.8% (inactive); as for `Cc1[nH]n(-c2ccccc2)c(=O)c1C(=O)C(F)(F)F`, 3.1% (inactive). As for `Cc1cc(Cl)ccc1OCC(=O)O/N=C(\N)c1ccncc1`, the figure is -14.4% (inactive); as for `CCOC(=O)C1=C(C)N=c2s/c(=C\c3ccc4c(c3)OCO4)c(=O)n2C1c1ccc(OC)c(Br)c1` (stereo unspecified), 3.8% (inactive); as for `COc1ccc(Cl)cc1C(=O)Nc1ccc2c3c(cccc13)CC2`, -1.6% (inactive). As for `N#C/C(=C/c1cc(Cl)c(O)c(Cl)c1)C(=O)Nc1cccc(Br)c1`, the figure is 102% (active). In the case of `CCOc1ccccc1C(=O)NCc1ccco1`, the inhibition is 103% (active) and 14.1% (inactive). With `CCOC(=O)c1ccc(N2NC(=O)/C(=C/c3ccc(Br)cc3)C2=O)cc1`, the inhibition was 6.5% (inactive). As for `CCN1C(=O)/C(=C\c2cn(CCOc3ccc(Br)cc3)c3ccccc23)SC1=S`, the figure is 2.4% (inactive); as for `COc1ccc(-c2nnc(SCC(=O)NN)n2-c2ccccc2)cc1`, -0.1% (inactive).

For `COc1ccc(-c2nc(-c3ccccc3)no2)c(OC)c1`, the inhibition is 16.7% (inactive).

In the case of `O=C(/C=C/c1ccc([N+](=O)[O-])cc1)N1CCc2ccccc2C1`, the inhibition was -1.1% (inactive). For `CCOc1ccc(C(=O)Nc2ccc(O)c(-c3nc4ccccc4o3)c2)cc1[N+](=O)[O-]`, the inhibition is 7.1% (inactive).

On to `O=C(COc1ccc2ccccc2c1Br)c1ccc(Br)cc1`, for which the inhibition is 3% (inactive). Consider `O=C(NC(NC(=S)Nc1ccc(I)cc1)C(Cl)(Cl)Cl)c1cccc([N+](=O)[O-])c1` (stereo unspecified), for which the inhibition is -2.4% (inactive). For `O=c1[nH]c2ccc(Br)cc2c(-c2ccccc2)c1C1=NNC(c2ccc([N+](=O)[O-])cc2)C1` (stereo unspecified) the value was 7.3% (inactive); for `CCOc1cc(C(=O)Nc2cccc(F)c2)cc(OCC)c1OCC`, 104% (active). As for `O=C(Nc1cccnc1)c1cnn2c1NC(c1ccco1)CC2C(F)(F)F` (stereo unspecified), the figure is 0.1% (inactive); as for `O=Cc1ccc(/C=C2/SC(=S)N(c3cccc(Cl)c3)C2=O)cc1`, 4.5% (inactive); as for `CCOc1ccc(C(=O)Nc2ccc(I)cc2Cl)cc1[N+](=O)[O-]`, 3.7% (inactive). For the compound `Cc1cc(C)c2oc(-c3ccc(NC(=O)c4cc5ccccc5o4)cc3O)nc2c1`, the inhibition is -0.1% (inactive). Regarding `CCc1c(C)sc(NC(=O)C2CCCCC2)c1C(=O)OC(C)C`, the inhibition was 6.5% (inactive). Consider `COc1cccc(/C=C(/C#N)C(=O)Nc2ccc(F)cc2)c1O`, for which the inhibition was 9.6% (inactive). For `Cc1ccc(N2NC(=O)/C(=C/c3ccc(O)c(O)c3)C2=O)cc1C` the value was -5.6% (inactive); for `O=C(CCCN1C(=O)/C(=C/c2ccccc2)SC1=S)Nc1ccccc1C(=O)O`, 10.4% (inactive); for `Cc1c(Br)c(=O)[nH]c(=O)n1Cc1ccccc1`, 0.2% (inactive). Regarding `Cc1ccc(-c2csc(NC(=O)c3ccc(Cl)cc3)n2)cc1`, the inhibition is 7% (inactive). As for `OCCNCC(O)Cn1c2ccc(I)cc2c2cc(I)ccc21` (stereo unspecified), the figure is -15.3% (inactive); as for `O=C(COc1cc2oc(=O)c3c(c2cc1Cl)CCCC3)OCc1ccccc1`, 7% (inactive); as for `COc1ccc([N+](=O)[O-])cc1-c1ccc(/C=C(\C#N)c2nc3ccc(C)cc3[nH]2)o1`, 103% (active).

As to `Cc1ccc(N2NC(=O)/C(=C/c3ccc4c(c3)OCO4)C2=O)cc1Cl`, the inhibition was 66.6% (active). Consider `CCCOc1ccc(N2C(=O)CC(NCCc3ccc(Cl)cc3)C2=O)cc1` (stereo unspecified), for which the inhibition was -18.1% (inactive).

Regarding `O=C(NC(=O)C(Cl)(Cl)Cl)Nc1ccc(Cl)c(Cl)c1`, the inhibition was 3.7% (inactive). Consider `COc1ccc(CC(=O)Nc2ccc(-c3ccc(NC(=O)Cc4ccc(OC)cc4)c(OC)c3)cc2OC)cc1`, for which the inhibition was -17.3% (inactive). As for `Cc1cccc(N2C(=O)S/C(=C/c3ccc(N(C)C)cc3)C2=O)c1`, the figure is -1.4% (inactive); as for `COc1cc(C(=O)N2CCC(Cc3ccccc3)CC2)c([N+](=O)[O-])cc1OC`, -4.3% (inactive). For `COC(=O)c1ccccc1NC(=O)c1cncc(Br)c1` the value was 5.5% (inactive) and 4.4% (inactive). As for `COC(=O)c1cc(NC(=O)c2ccc(-c3cc(Cl)ccc3Cl)o2)cc(C(=O)OC)c1`, the figure is -24.3% (inactive); as for `Cc1ccc(-c2cc(C(=O)N3CCCCCC3)c3ccccc3n2)o1`, 78.1% (active).

Consider `Cc1cc(C)c2nc3s/c(=C\c4ccc(N(C)C)cc4)c(=O)n3c2c1`, for which the inhibition was 8.6% (inactive). As for `O=C1/C(=C/c2ccc(-c3ccc(Cl)cc3C(=O)O)o2)Sc2ccccc21`, the figure is 99% (active); as for `O=C(NCC1CCCO1)c1cc(-c2ccccc2)nc2ccccc12` (stereo unspecified), -0.5% (inactive). For `Cc1cccc(NC(=O)c2ccc(NC(=O)COc3ccc(Cl)cc3Cl)cc2)c1` the value was 6.4% (inactive).
